The list is not random: actives were taken first. Their share in the collection is about 6.1%.
D1 agonist – agonists of human D1 dopamine receptor; HEK293 T-REx D1 cells, calcium flux, agonist mode; activation, % at 2 µM; 1% of 360,000 active; P21728; in the data active means activation above about 30%; further: 0% is about no effect
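Inducible HEK293 T-REx D1 cells, force-coupled to calcium signalling, were plated at 4000 cells/well with tetracycline and held overnight at 30 C. After no-wash calcium dye loading, compound-evoked calcium rise over 180 s flagged agonists.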
D3 antag – antagonists of human D3 dopamine receptor; D3R cells, DiscoveRx beta-arrestin luminescence, antagonist mode; hits give low values; P35462; AID 652054; 2.5% of 360,000 active; max response, negative = inhibition, %; in the data active means max response below about -50%; inconclusive means no clear call, values can overlap the other calls; further: on the % scale 0 is the no-effect control and ±100 the full control effect
Target sequence (P35462 whole entry, looked up): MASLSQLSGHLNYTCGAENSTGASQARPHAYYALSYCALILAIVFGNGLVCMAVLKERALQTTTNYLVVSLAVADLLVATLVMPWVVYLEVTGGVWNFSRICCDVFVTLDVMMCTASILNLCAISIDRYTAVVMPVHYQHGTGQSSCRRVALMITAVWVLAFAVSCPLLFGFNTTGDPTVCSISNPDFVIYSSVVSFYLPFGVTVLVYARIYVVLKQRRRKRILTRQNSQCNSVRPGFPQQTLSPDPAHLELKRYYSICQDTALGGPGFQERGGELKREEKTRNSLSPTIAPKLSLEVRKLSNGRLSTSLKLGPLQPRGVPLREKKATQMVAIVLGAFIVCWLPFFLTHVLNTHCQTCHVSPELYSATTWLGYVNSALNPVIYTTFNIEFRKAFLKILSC
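Cells plated overnight at 1500 cells/well, then exposed to library compounds with dopamine controls for 90 minutes at 37 degrees C. DiscoveRx reagent added for 30–60 minutes at room temperature; luminescence read, quantitative HTS format.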
D1 potentiator – enhances dopamine response at the human D1 receptor; potentiation, % at 10 µM; HEK293 TREx D1 cells, calcium flux, dopamine EC20 potentiation; AID 504651; 0.036% of 360,000 active; in the data active means potentiation above about 30%; further: 0% is about no effect
D1 antagonist – human D1 dopamine receptor antagonism; HEK293 TREx D1 cells, calcium flux, dopamine EC80; hits give low values; activity change, negative = inhibition, % at 10 µM; 3.2% of 360,000 active; in the data active means activity change below about -30%; further: on the % scale 0 is the no-effect control and ±100 the full control effect
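Tetracycline-induced HEK293 Trex D1 cells, force-coupled to calcium, dye-loaded; compounds added and read 180 s, then EC80 dopamine added and calcium flux tracked kinetically another 180 s.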
D3 ag – D3 dopamine receptor (human) agonism; P35462; D3R DiscoveRx beta-arrestin cells, luminescence, 90 min; max activation, %; 0.58% of 410,000 active; in the data active means max activation above about 30%; further: 0% is about no effect
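Cells at 1500/well, incubated overnight, then treated with pinned compounds (dopamine as control) for 90 min at 37 degrees C. DiscoveRx reagent added for 30 - 60 minutes at room temperature; luminescence read.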
Starred values were filed as active, the others as inactive; ? = inconclusive; / = no result given.

SMILES	D1 agonist	D3 antag	D1 potentiator	D1 antagonist	D3 ag
COc1ccc(Cl)cc1-n1nnc(-c2nc(-c3ccccc3)no2)c1C	2	/	-1	-57*	2
Nc1ccccc1C(=O)/C=C/c1ccc2c(c1)OCO2	0	0	-4	-35*	0
C[C@]12CC[C@H]3[C@@H](CCC4=CC(=O)CC[C@@]43C)[C@@H]1CC[C@@H]2C(=O)CO	2	-88*	0	-15	-91
C[C@@H]1C=C(C(=O)N2CCN(Cc3ccc4c(c3)OCO4)CC2)O[C@H](OCCCCO)C1	0	19	-4	-38*	16
CC(C(=O)Nc1ccncc1)(c1ccccc1)c1ccccc1	2	10	2	1	2
CCOc1ccccc1C(=O)N1CCc2cc(OC)c(OC)cc2C1COc1ccc2c(C)cc(=O)oc2c1 (centres undefined)	4	/	0	2	-3
c1ccc2c(c1)nc1n2CCN1CCN1CCCC1	0	-112*	-4	-3	-36
C=CCn1c2ccccc2c(=O)c2cc(C#Cc3cc(OC)cc(OC)c3)ccc21	4	51	-1	/	50*
N#Cc1nc(COc2ccccc2Cl)oc1N1CCCC1	2	7	-3	-31*	-1
O=C(CCNS(=O)(=O)c1ccc2c(c1)CCCC(=O)N2)NCc1ccccc1Cl	0	/	2	-16	2
CCOC(=O)CCCNC(=O)COC(=O)c1ccc(O)cc1	3	6	1	5	-1
O=Cc1cccc(OCc2cn(CC(=O)c3ccc(O)cc3)nn2)c1	/	-53*	/	/	-12
CC(=O)O[C@@H]1CC2CCC1(C)C2(C)C (some centres undefined)	/	/	/	/	8
C=CCNc1nc(Nc2ccc([N+](=O)[O-])cc2)nc(OCC)n1	3	5	-9	-55*	-8
COc1ccc(-c2cc(-c3cccs3)c(C#N)c(SCC(=O)NCc3ccccc3OC)n2)cc1	6	15	3	-36*	-2
CCn1ncc(C2=NOC(C(=O)NCc3ccccc3)C2)c1C (centres undefined)	6	13	-10	-8	0
CCc1ccc(OCC(=O)Nc2ccc(S(=O)(=O)Nc3cc(C)on3)cc2)c(Br)c1	1	9	5	22	8
CCOc1ccccc1OCCC(=O)N1CCN(S(=O)(=O)c2ccccc2[N+](=O)[O-])CC1	7	-4	/	1	2
O=C(COc1ccc(F)cc1)N1CCC(Cc2ccccc2)CC1	7	-2	0	-20	2
CSC1=NC2(CC(c3ccccc3)Oc3cc(O)ccc32)CC(C)(C)N1 (centres undefined)	167*	19	8	30	-2
COc1ccc(-n2c(-c3cccc(C)c3[N+](=O)[O-])n[nH]c2=S)cc1	0	-57*	-6	-1	-12
COC(=O)c1cc(CN2CCN(c3ccccc3C)CC2)ccc1O	2	-80*	-4	-6	-63
C=C1SC(Nc2c(C)cc(C)cc2C)=NC12CCCCC2	2	-54*	-3	16	-24
O=C(NCc1cccnc1)/C(=C\c1ccc(-c2cccc(Cl)c2)o1)S(=O)(=O)c1ccccc1	3	-50*	-2	-1	-32
CCOc1ccccc1Nc1sc(C(=O)c2ccccc2)c(N)c1S(=O)(=O)c1ccc(C)cc1	15	/	2	13	-1
SMILES	D1 agonist	D3 antag	D1 potentiator	D1 antagonist	D3 ag
CCCCOc1ccc(C(=O)NCC(=O)NCC(c2cccs2)N2CCOCC2)cc1 (centres undefined)	2	14	-5	-4	0
COc1cc(/C=N/NC(=O)c2cc(-c3cccs3)nc3ccccc23)ccc1O	6	53	0	-1	9
C/C(=N\OCc1nc2ccccc2c(=O)n1/N=C/c1cc([N+](=O)[O-])ccc1O)c1ccccc1	19	7	14	-13	-3
CCCCNC(=O)C1(C)CCN1Cc1cc(C)ccc1C (centres undefined)	/	-1	/	/	-8
O=C(NN=C1CCCCC1)NC1CCCCC1	0	10	2	-85*	-3
CNC(=O)CSc1nnc(NC(=O)Nc2ccccc2)s1	3	/	3	/	1
N#Cc1ccc2c(c1)C[C@]1(c3ccsc3)OC3=C(C(=O)OC4(CCCCC4)C3)C2O1	1	/	6	-32*	/
CCCCNc1nc2c(S(=O)(=O)c3ccc(Cl)cc3)nnn2c2ccsc12	0	/	-8	-51*	5
CC(=O)Nc1cccc(OCCCNS(=O)(=O)c2ccc(C#N)cc2)c1	2	8	-6	9	-5
Cc1ccc(C)c(OCCCCN2CCNCC2)c1C	14	0	1	-1	-5
Cc1ccc(S(=O)(=O)N2C[C@H]3C(=O)C[C@@H](c4ccccc4F)N(S(=O)(=O)c4ccc(C)cc4)[C@H]3C[C@H]2c2ccccc2F)cc1	/	-19	/	/	0
CCCCOc1ccccc1C1CC(=O)NC2=C1C(=O)CCC2 (centres undefined)	15	-5	-5	-48*	-15
COc1cccc(CN(C)C(=O)c2cccc(S(=O)(=O)Nc3cccc(C)c3)c2)c1OC	/	-10	/	/	-15
Cc1cccc(N2CCN(CC3CCCCC3)CC2)c1C	1	-97*	3	36	-24
Cc1cc(NC(=O)Cc2c(F)cccc2Cl)no1	-4	-16	0	-30*	0
O=C(O/N=C1/CCCc2occc21)c1ccc(Cl)cc1Cl	4	-8	3	-33*	-1
COc1cc(-c2nnc(-c3ccc(S(=O)(=O)c4ccccc4)cc3)o2)cc(OC)c1OC	1	0	0	-31*	2
O=C(O)CC(C(=O)OCC1CCCO1)N1CCOCC1 (centres undefined)	5	-16	-1	1	3
O=C(O)CSc1nnc(-c2cccc(S(=O)(=O)N3CCOCC3)c2)n1-c1cccc(Cl)c1	3	-7	4	-31*	3
Cc1ccc(NC(=O)C2c3ccccc3-c3ccccc32)cc1	/	4	/	/	3
CCOc1ccc(CNS(=O)(=O)c2ccc(-c3coc(C)n3)cc2)cc1OC	7	/	-5	-3	-5
CC1=CC(=C(C#N)c2nc3ccccc3s2)C=C(C)N1CC1CCCO1 (centres undefined)	43*	-17	-6	6	-10
CC(=O)Nc1ccc(S(=O)(=O)Oc2cccc(N3C(=O)C4CC=CCC4C3=O)c2)cc1 (centres undefined)	13	2	0	-15	3
Cc1ccccc1N1CCN(Cc2ccc(Br)o2)CC1	4	-58*	-10	-3	-6
COc1ccc(NS(=O)(=O)c2ccc3c(c2)NC(=O)CCS3)cc1Cl	5	-5	4	-39*	-2
